In PubChem BioAssay:
Activity calls are given as the source filed them.

Experiment: small-molecule microarray binders of probe aXIP, primary screen, biochemical, NeuroSMM set, 635/667 nm fluorescence (AID 1119);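 further: probe is the protein aXip251-270 applied at 1 µg/mL to compound-printed slides; binding of probe to printed compounds measured as 667 nm fluorescence plus signal to noise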
Details: higher = more signal, called active from +8 up or from −8 down

Composite Z-score, inactive:
COC(=O)[C@H](C)NC(=O)CCC1CC(OC(=O)NCCc2ccc(F)cc2)CC2(CCCC(COC(=O)NCCc3ccc(Cl)cc3)O2)O1 (stereo partly drawn) 0.65, C=COC[C@H]1CN2[C@@H](CC[C@@H](C)[C@@H]2c2ccc(Br)cc2)C(=O)O1 -0.0224, CN1C(=O)C2C=CC(C(O)c3ccc(Br)cc3)N(N(c3ccccc3)c3ccccc3)C2C1=O (stereo not drawn) 0.49, COC(=O)[C@H](C)NC(=O)[C@@H](C)CO 0.292, O=C1[C@H]2[C@H]3[C@H](O)[C@H](O)CC(=NOCc4ccccc4)[C@@H]3CC[C@H]2C(=O)N1Cc1ccccc1 -0.119, CC(C)[C@@H](OCc1ccccc1)[C@H](C)C=NOC[C@@H](C)[C@H](OCc1ccccc1)C(C)C -0.161, CCOC(=O)[C@H](Cc1ccccc1)NC(=O)CCC1CC(OC(=O)NCc2ccc3c(c2)OCO3)CC2(CCCC(COC(=O)NCC3CCCCC3)O2)O1 (stereo partly drawn) 0.236, COC(=O)[C@@H]1CC[C@H](C)[C@@H](c2ccc(C)cc2)N1C(=O)c1ccc(C=NOC[C@@H](O)COCc2ccco2)cc1 -0.93, Cc1cc2c(nc1C)CCCN2CC(O)CN1CCN(C)CC1 (stereo not drawn) 1.03, C=C(CCCC)C(=O)CC[C@@H](OC(C)=O)c1cccc(OCCO)c1 0.0491, CCOC(=O)[C@H](Cc1ccccc1)NC(=O)CCC1CC(OC(=O)NCc2ccc3c(c2)OCO3)CC2(CCCC(COC(=O)NCC(c3ccccc3)c3ccccc3)O2)O1 (stereo partly drawn) -0.718, C#CCCCON=C1C[C@@H](O)[C@@H](O)[C@@H]2[C@@H]3C(=O)N(c4cccc(Oc5ccccc5)c4)C(=O)[C@@H]3CC[C@@H]12 0.154, CC(C)CON=C1C[C@@H](O)[C@@H](O)[C@@H]2[C@@H]3C(=O)N(C[C@@H]4CCCO4)C(=O)[C@@H]3CC[C@H]12 -0.311, CCN1C(=O)[C@H]2[C@H]3[C@H](O)[C@H](O)CC(=NO[C@@H]4O[C@H](CO)[C@@H](O)[C@H](O)[C@H]4O)[C@@H]3CC[C@H]2C1=O 0.103, COc1ccc(-c2ccc3c(n2)CCCN3CC(O)CN2CCCc3nc(C)c(C)cc32)cc1 (stereo not drawn) 2.43, CO[C@H]1O[C@H](CO)[C@@H](OC(=O)Nc2ccc3c(c2)OCO3)[C@H](OC(=O)Nc2ccccc2-c2ccccc2)[C@@H]1OC(=O)Nc1ccccc1-c1ccccc1 0.558, COC(=O)CC1OC1[C@H](C)[C@@H](OC)C(C)C (stereo partly drawn) 0.406, CO[C@@H]1COC(=O)CC=C[C@@H](C)[C@@H]2C=C[C@H](O)[C@@H](COC(=O)[C@H](C)NC(=O)CC=C[C@H]1C)O2 0.581, N#Cc1ccc(NN2C(C(O)c3cc(C(F)(F)F)cc(C(F)(F)F)c3)C=CC3C(=O)N(c4ccccc4)C(=O)C32)cc1 (stereo not drawn) 0.239, CCOC(=O)NN=C1C[C@@H](O)[C@@H](O)[C@@H]2[C@@H]3C(=O)N(C[C@@H]4CCCO4)C(=O)[C@@H]3CC[C@@H]12 -0.354, COCCOC(=O)N1C(=O)[C@@]2(c3cc(C#CC4(O)CCCCCC4)ccc31)[C@H](C(=O)N1CCN(c3ncccn3)CC1)[C@H]1C(=O)O[C@H](c3ccccc3)[C@H](c3ccccc3)N1[C@@H]2c1ccc(OCCO)cc1 -0.108, C=CC[C@]1(C(=O)NCc2ccccc2)N=C(c2ccc(OCCCO)cc2)O[C@H]1c1ccccc1 -0.275, COc1ccc(O[C@H]2C=C[C@@H](c3ccccc3)O[C@@H]2COC(=O)CCC(C)=NOC(C)CN2CCCCc3nc(C)c(C)cc32)cc1 (stereo partly drawn) 0.105, CO[C@@H]1COC(=O)CC=C[C@@H](C)[C@@H]2C=C[C@@H](O)[C@@H](COC(=O)CC=C[C@H]1C)O2 0.142, CCOC(=O)[C@H](Cc1ccccc1)NC(=O)CCC1CC(OC(=O)NCCc2ccc(F)cc2)CC2(CCCC(COC(=O)NCC(c3ccccc3)c3ccccc3)O2)O1 (stereo partly drawn) 0.066, C[C@H]1CC[C@@H](C(=O)O)N[C@@H]1c1ccc(C#CCN(C)C)cc1 0.26, O=C1NC(=O)C2C1C=CC(C(O)Cc1ccccc1)N2Nc1ccccn1 (stereo not drawn) -0.0126, CCOC(=O)CCN1C(=O)[C@H]2[C@H]3[C@H](O)[C@H](O)CC(=NOC[C@@H](O)COCc4ccco4)[C@@H]3CC[C@H]2C1=O -0.244
